Test results published in article PMC11062922 (Nature Chemical Biology, 2023).
Like-named read-outs stand apart in the source and are kept apart here.

Tests used:
PRKD1 = settings: read-out: apparent Kd; compound concentrations:100 nM and 1000 nM (sheet 'Lestaurtinib' of Supplementary Table 1),run:Lestaurtinib_02896_R3,Plate:MR030; n = 1
PTK2B = settings: read-out: apparent Kd, n = 1
SIK3 = settings: read-out: apparent Kd, n = 1
SLK = settings: read-out: apparent Kd, n = 1
[1] = compound concentrations:100 nM and 1000 nM (sheet 'Lestaurtinib' of Supplementary Table 1),run:Lestaurtinib_02339_R2,Plate:MR001
[2] = compound concentrations:100 nM and 1000 nM (sheet 'Lestaurtinib' of Supplementary Table 1),run:Lestaurtinib_02422_R1,Plate:MR006
[3] = compound concentrations:100 nM and 1000 nM (sheet 'Lestaurtinib' of Supplementary Table 1),run:Lestaurtinib_02443_R3,Plate:MR009
[4] = compound concentrations:100 nM and 1000 nM (sheet 'Lestaurtinib' of Supplementary Table 1),run:Lestaurtinib_02473_R3,Plate:MR010
[5] = compound concentrations:100 nM and 1000 nM (sheet 'Lestaurtinib' of Supplementary Table 1),run:Lestaurtinib_02496_R1,Plate:MR013
[6] = compound concentrations:100 nM and 1000 nM (sheet 'Lestaurtinib' of Supplementary Table 1),run:Lestaurtinib_02496_R2,Plate:MR013
[7] = compound concentrations:100 nM and 1000 nM (sheet 'Lestaurtinib' of Supplementary Table 1),run:Lestaurtinib_02496_R3,Plate:MR013
[8] = compound concentrations:100 nM and 1000 nM (sheet 'Lestaurtinib' of Supplementary Table 1),run:Lestaurtinib_02748_R1,Plate:MR024
[9] = compound concentrations:100 nM and 1000 nM (sheet 'Lestaurtinib' of Supplementary Table 1),run:Lestaurtinib_03172_R3,Plate:MR031
[10] = compound concentrations:100 nM and 1000 nM (sheet 'Lestaurtinib' of Supplementary Table 1),run:Lestaurtinib_02367_R3,Plate:MR003
[11] = compound concentrations:100 nM and 1000 nM (sheet 'Lestaurtinib' of Supplementary Table 1),run:Lestaurtinib_02381_R3,Plate:MR004
[12] = compound concentrations:100 nM and 1000 nM (sheet 'Lestaurtinib' of Supplementary Table 1),run:Lestaurtinib_02422_R3,Plate:MR006
[13] = compound concentrations:100 nM and 1000 nM (sheet 'Lestaurtinib' of Supplementary Table 1),run:Lestaurtinib_02438_R2,Plate:MR008
[14] = compound concentrations:100 nM and 1000 nM (sheet 'Lestaurtinib' of Supplementary Table 1),run:Lestaurtinib_02482_R3,Plate:MR011
[15] = compound concentrations:100 nM and 1000 nM (sheet 'Lestaurtinib' of Supplementary Table 1),run:Lestaurtinib_02566_R3,Plate:MR014
[16] = compound concentrations:100 nM and 1000 nM (sheet 'Lestaurtinib' of Supplementary Table 1),run:Lestaurtinib_02577_R2,Plate:MR016
[17] = compound concentrations:100 nM and 1000 nM (sheet 'Lestaurtinib' of Supplementary Table 1),run:Lestaurtinib_02577_R3,Plate:MR016
[18] = compound concentrations:100 nM and 1000 nM (sheet 'Lestaurtinib' of Supplementary Table 1),run:Lestaurtinib_02584_R2,Plate:MR017
[19] = compound concentrations:100 nM and 1000 nM (sheet 'Lestaurtinib' of Supplementary Table 1),run:Lestaurtinib_02584_R3,Plate:MR017

Substance: Lestaurtinib
- potency estimated from few doses (PRKD1): 141 nM
- potency estimated from few doses (PTK2B; [1]): 971 nM
- potency estimated from few doses (PTK2B; [2]): 859 nM
- potency estimated from few doses (PTK2B; compound concentrations:100 nM and 1000 nM (sheet 'Lestaurtinib' of Supplementary Table 1),run:Lestaurtinib_02437_R3,Plate:MR007): 800 nM
- potency estimated from few doses (PTK2B; [3]): 928 nM
- potency estimated from few doses (PTK2B; [4]): 58.4 nM
- potency estimated from few doses (PTK2B; compound concentrations:100 nM and 1000 nM (sheet 'Lestaurtinib' of Supplementary Table 1),run:Lestaurtinib_02487_R1,Plate:MR012): 209 nM
- potency estimated from few doses (PTK2B; [5]): 974 nM
- potency estimated from few doses (PTK2B; [6]): 703 nM
- potency estimated from few doses (PTK2B; [7]): 966 nM
- potency estimated from few doses (PTK2B; compound concentrations:100 nM and 1000 nM (sheet 'Lestaurtinib' of Supplementary Table 1),run:Lestaurtinib_02572_R1,Plate:MR015): 615 nM
- potency estimated from few doses (PTK2B; compound concentrations:100 nM and 1000 nM (sheet 'Lestaurtinib' of Supplementary Table 1),run:Lestaurtinib_02572_R2,Plate:MR015): 666 nM
- potency estimated from few doses (PTK2B; [8]): 954 nM
- potency estimated from few doses (PTK2B; [9]): 1240 nM
- potency estimated from few doses (SIK3; compound concentrations:100 nM and 1000 nM (sheet 'Lestaurtinib' of Supplementary Table 1),run:Lestaurtinib_02339_R3,Plate:MR001): 1990 nM
- potency estimated from few doses (SIK3; [10]): 2180 nM
- potency estimated from few doses (SIK3; compound concentrations:100 nM and 1000 nM (sheet 'Lestaurtinib' of Supplementary Table 1),run:Lestaurtinib_02381_R2,Plate:MR004): 2120 nM
- potency estimated from few doses (SIK3; [11]): 1930 nM
- potency estimated from few doses (SIK3; compound concentrations:100 nM and 1000 nM (sheet 'Lestaurtinib' of Supplementary Table 1),run:Lestaurtinib_02407_R3,Plate:MR005): 1890 nM
- potency estimated from few doses (SIK3; compound concentrations:100 nM and 1000 nM (sheet 'Lestaurtinib' of Supplementary Table 1),run:Lestaurtinib_02422_R2,Plate:MR006): 1760 nM
- potency estimated from few doses (SIK3; [12]): 1570 nM
- potency estimated from few doses (SIK3; compound concentrations:100 nM and 1000 nM (sheet 'Lestaurtinib' of Supplementary Table 1),run:Lestaurtinib_02437_R2,Plate:MR007): 1400 nM
- potency estimated from few doses (SIK3; compound concentrations:100 nM and 1000 nM (sheet 'Lestaurtinib' of Supplementary Table 1),run:Lestaurtinib_02438_R1,Plate:MR008): 1800 nM
- potency estimated from few doses (SIK3; [13]): 1720 nM
- potency estimated from few doses (SIK3; compound concentrations:100 nM and 1000 nM (sheet 'Lestaurtinib' of Supplementary Table 1),run:Lestaurtinib_02438_R3,Plate:MR008): 1330 nM
- potency estimated from few doses (SIK3; compound concentrations:100 nM and 1000 nM (sheet 'Lestaurtinib' of Supplementary Table 1),run:Lestaurtinib_02443_R1,Plate:MR009): 1970 nM
- potency estimated from few doses (SIK3; compound concentrations:100 nM and 1000 nM (sheet 'Lestaurtinib' of Supplementary Table 1),run:Lestaurtinib_02443_R2,Plate:MR009): 1960 nM
- potency estimated from few doses (SIK3; [3]): 964 nM
- potency estimated from few doses (SIK3; [4]): 1240 nM
- potency estimated from few doses (SIK3; [14]): 1570 nM
- potency estimated from few doses (SIK3; compound concentrations:100 nM and 1000 nM (sheet 'Lestaurtinib' of Supplementary Table 1),run:Lestaurtinib_02487_R2,Plate:MR012): 1700 nM
- potency estimated from few doses (SIK3; [5]): 956 nM
- potency estimated from few doses (SIK3; [7]): 1300 nM
- potency estimated from few doses (SIK3; compound concentrations:100 nM and 1000 nM (sheet 'Lestaurtinib' of Supplementary Table 1),run:Lestaurtinib_02566_R1,Plate:MR014): 1420 nM
- potency estimated from few doses (SIK3; [15]): 1460 nM
- potency estimated from few doses (SIK3; compound concentrations:100 nM and 1000 nM (sheet 'Lestaurtinib' of Supplementary Table 1),run:Lestaurtinib_02577_R1,Plate:MR016): 1590 nM
- potency estimated from few doses (SIK3; [16]): 1630 nM
- potency estimated from few doses (SIK3; [17]): 1960 nM
- potency estimated from few doses (SIK3; [18]): 1420 nM
- potency estimated from few doses (SIK3; [19]): 1300 nM
- potency estimated from few doses (SIK3; compound concentrations:100 nM and 1000 nM (sheet 'Lestaurtinib' of Supplementary Table 1),run:Lestaurtinib_02601_R1,Plate:MR018): 1820 nM
- potency estimated from few doses (SIK3; compound concentrations:100 nM and 1000 nM (sheet 'Lestaurtinib' of Supplementary Table 1),run:Lestaurtinib_02601_R2,Plate:MR018): 1650 nM
- potency estimated from few doses (SIK3; compound concentrations:100 nM and 1000 nM (sheet 'Lestaurtinib' of Supplementary Table 1),run:Lestaurtinib_02606_R2,Plate:MR019): 1760 nM
- potency estimated from few doses (SIK3; compound concentrations:100 nM and 1000 nM (sheet 'Lestaurtinib' of Supplementary Table 1),run:Lestaurtinib_02624_R1,Plate:MR020): 1910 nM
- potency estimated from few doses (SIK3; compound concentrations:100 nM and 1000 nM (sheet 'Lestaurtinib' of Supplementary Table 1),run:Lestaurtinib_02724_R1,Plate:MR021): 1300 nM
- potency estimated from few doses (SIK3; compound concentrations:100 nM and 1000 nM (sheet 'Lestaurtinib' of Supplementary Table 1),run:Lestaurtinib_02724_R2,Plate:MR021): 1320 nM
- potency estimated from few doses (SIK3; compound concentrations:100 nM and 1000 nM (sheet 'Lestaurtinib' of Supplementary Table 1),run:Lestaurtinib_02724_R3,Plate:MR021): 1350 nM
- potency estimated from few doses (SIK3; compound concentrations:100 nM and 1000 nM (sheet 'Lestaurtinib' of Supplementary Table 1),run:Lestaurtinib_02741_R2,Plate:MR023): 1300 nM
- potency estimated from few doses (SIK3; [8]): 1410 nM
- potency estimated from few doses (SIK3; compound concentrations:100 nM and 1000 nM (sheet 'Lestaurtinib' of Supplementary Table 1),run:Lestaurtinib_02748_R2,Plate:MR024): 1490 nM
- potency estimated from few doses (SIK3; compound concentrations:100 nM and 1000 nM (sheet 'Lestaurtinib' of Supplementary Table 1),run:Lestaurtinib_02752_R1,Plate:MR025): 1430 nM
- potency estimated from few doses (SIK3; compound concentrations:100 nM and 1000 nM (sheet 'Lestaurtinib' of Supplementary Table 1),run:Lestaurtinib_02752_R2,Plate:MR025): 1720 nM
- potency estimated from few doses (SIK3; compound concentrations:100 nM and 1000 nM (sheet 'Lestaurtinib' of Supplementary Table 1),run:Lestaurtinib_02765_R2,Plate:MR026): 1360 nM
- potency estimated from few doses (SIK3; compound concentrations:100 nM and 1000 nM (sheet 'Lestaurtinib' of Supplementary Table 1),run:Lestaurtinib_02766_R1,Plate:MR027): 1130 nM
- potency estimated from few doses (SIK3; compound concentrations:100 nM and 1000 nM (sheet 'Lestaurtinib' of Supplementary Table 1),run:Lestaurtinib_02768_R3,Plate:MR028): 1510 nM
- potency estimated from few doses (SIK3; compound concentrations:100 nM and 1000 nM (sheet 'Lestaurtinib' of Supplementary Table 1),run:Lestaurtinib_02795_R1,Plate:MR022): 2150 nM
- potency estimated from few doses (SIK3; compound concentrations:100 nM and 1000 nM (sheet 'Lestaurtinib' of Supplementary Table 1),run:Lestaurtinib_02802_R1,Plate:MR029): 1990 nM
- potency estimated from few doses (SIK3; compound concentrations:100 nM and 1000 nM (sheet 'Lestaurtinib' of Supplementary Table 1),run:Lestaurtinib_02802_R3,Plate:MR029): 1720 nM
- potency estimated from few doses (SIK3; compound concentrations:100 nM and 1000 nM (sheet 'Lestaurtinib' of Supplementary Table 1),run:Lestaurtinib_02896_R3,Plate:MR030): 1210 nM
- potency estimated from few doses (SIK3; compound concentrations:100 nM and 1000 nM (sheet 'Lestaurtinib' of Supplementary Table 1),run:Lestaurtinib_03172_R1,Plate:MR031): 1420 nM
- potency estimated from few doses (SIK3; compound concentrations:100 nM and 1000 nM (sheet 'Lestaurtinib' of Supplementary Table 1),run:Lestaurtinib_03172_R2,Plate:MR031): 1540 nM
- potency estimated from few doses (SIK3; [9]): 1130 nM
- potency estimated from few doses (SIK3; compound concentrations:100 nM and 1000 nM (sheet 'Lestaurtinib' of Supplementary Table 1),run:Lestaurtinib_03252_R1,Plate:MR032): 1350 nM
- potency estimated from few doses (SIK3; compound concentrations:100 nM and 1000 nM (sheet 'Lestaurtinib' of Supplementary Table 1),run:Lestaurtinib_03252_R2,Plate:MR032): 1130 nM
- potency estimated from few doses (SIK3; compound concentrations:100 nM and 1000 nM (sheet 'Lestaurtinib' of Supplementary Table 1),run:Lestaurtinib_03260_R2,Plate:MR033): 1420 nM
- potency estimated from few doses (SLK; [1]): 859 nM
- potency estimated from few doses (SLK; compound concentrations:100 nM and 1000 nM (sheet 'Lestaurtinib' of Supplementary Table 1),run:Lestaurtinib_02364_R2,Plate:MR002): 1540 nM
- potency estimated from few doses (SLK; compound concentrations:100 nM and 1000 nM (sheet 'Lestaurtinib' of Supplementary Table 1),run:Lestaurtinib_02364_R3,Plate:MR002): 1370 nM
- potency estimated from few doses (SLK; compound concentrations:100 nM and 1000 nM (sheet 'Lestaurtinib' of Supplementary Table 1),run:Lestaurtinib_02367_R1,Plate:MR003): 1350 nM
- potency estimated from few doses (SLK; compound concentrations:100 nM and 1000 nM (sheet 'Lestaurtinib' of Supplementary Table 1),run:Lestaurtinib_02367_R2,Plate:MR003): 1300 nM
- potency estimated from few doses (SLK; [10]): 1530 nM
- potency estimated from few doses (SLK; [11]): 1210 nM
- potency estimated from few doses (SLK; compound concentrations:100 nM and 1000 nM (sheet 'Lestaurtinib' of Supplementary Table 1),run:Lestaurtinib_02407_R2,Plate:MR005): 1670 nM
- potency estimated from few doses (SLK; [2]): 1150 nM
- potency estimated from few doses (SLK; [12]): 1360 nM
- potency estimated from few doses (SLK; [13]): 1420 nM
- potency estimated from few doses (SLK; [3]): 992 nM
- potency estimated from few doses (SLK; [14]): 1420 nM
- potency estimated from few doses (SLK; [6]): 1310 nM
- potency estimated from few doses (SLK; [7]): 1620 nM
- potency estimated from few doses (SLK; [15]): 1130 nM
- potency estimated from few doses (SLK; compound concentrations:100 nM and 1000 nM (sheet 'Lestaurtinib' of Supplementary Table 1),run:Lestaurtinib_02572_R3,Plate:MR015): 1790 nM
- potency estimated from few doses (SLK; [16]): 1320 nM
- potency estimated from few doses (SLK; [17]): 997 nM
- potency estimated from few doses (SLK; [18]): 1320 nM
- potency estimated from few doses (SLK; [19]): 1580 nM
